Assay outcomes deposited in PubChem by Broad Institute.
Sampled rows, rich in hits. Any-hit rate of the full collection: about 2.2%.
mut p53 react – re-activators of the mutant p53 pathway; SW480 PUMA-promoter luciferase, p53 mutant reactivation; activation, % at 9.98 µM; actives 1.5% (n = 28,000); AID 624151; in the data active = activation above about 52%
ID4 SMM – binders of human ID4 protein; P47928; small molecule microarray, Flag-ID4 binding, fluorescence F/B; calls only; actives 1.2% (n = 31,000); AID 624137; call rule not given here;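 also: a binder raises fluorescence above local background on the spot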
Target sequence (P47928 whole entry, looked up): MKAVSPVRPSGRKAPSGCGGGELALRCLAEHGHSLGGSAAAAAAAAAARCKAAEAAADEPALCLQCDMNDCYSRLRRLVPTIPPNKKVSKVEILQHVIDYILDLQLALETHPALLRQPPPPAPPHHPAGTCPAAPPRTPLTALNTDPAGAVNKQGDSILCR
* hit, by the source's call; i = inactive; ? = inconclusive; / = no result shown; + = active, no number.

SMILES	mut p53 react	ID4 SMM
Cc1ccc(NC(=O)CNC(=O)c2ccco2)cc1	59*	i
Cc1ccc2oc(-c3ccc(C)c(NC(=O)COc4ccc(Br)cc4)c3)nc2c1	65*	i
CC(C)(C)c1ccc(OCC(=O)Nc2ncn[nH]2)c(Br)c1	47	i
O=C(CSc1nnc(-c2ccco2)o1)Nc1cccc2ccccc12	9	i
CC1(C)CC[C@]2(C(=O)O[C@@H]3O[C@H](CO)[C@@H](O)[C@H](O)[C@H]3O)CC[C@]3(C)C(=CCC4[C@@]5(C)C[C@@H](O)[C@H](O)[C@@](C)(CO)C5[C@H](O)C[C@]43C)C2[C@@H]1O (stereo not given in full)	/	i
Cc1cc(OCC(=O)Nc2ncn[nH]2)c(C)cc1Br	57*	i
CC(=O)Cc1cc(O)cc2oc(C)cc(=O)c12	6	/
NC(=O)CN1CCN(CCN2C(=O)c3cccc4cccc(c34)C2=O)CC1	75*	+
O=C(CC1(O)C(=O)Nc2ccccc21)c1ccc(OCC(=O)N2CCOCC2)cc1 (stereo not given)	-11	i
COc1ccc(OCC(=O)Nc2cc(OC)c(Cl)cc2OC)cc1	82*	i
CCOC(=O)c1sc(NC(=S)Nc2cnccn2)c(C(=O)OCC)c1C	5	i
COc1ccc(NC(=O)CNC(=O)c2ccco2)cc1	30	i
COc1cc(-c2c(C)cc(O)cc2O[C@@H]2O[C@H](CO)[C@@H](O)[C@H](O)[C@H]2O)oc(=O)c1	21	/
Cc1ccc(NC(=O)COc2ccc(C(C)(C)C)cc2Br)c([N+](=O)[O-])c1	40	i
CSc1ccccc1NC(=O)CN(c1cccc2ccccc12)S(C)(=O)=O	2	i
COc1cc(Br)cc2cc(C(=O)NCCCN3CCOCC3)c(=O)oc12	24	i
Cc1cc(C)c(C)c(OCC(=O)NCc2ccccn2)c1	8	i
COc1ccc(NC(=O)c2ccco2)cc1NC(=O)COc1cc(C)c(Cl)c(C)c1	-48	i
Cc1ccc2nc(-c3ccccn3)cc(C(=O)Nc3ccc(S(=O)(=O)N4CCOCC4)cc3)c2c1	5	+
CC/C=C/c1ccc(C)cc1CCCCCC(=O)O	/	i
O=C(COc1ccc(Cl)cc1)Nc1ncccn1	74*	i
O=C(CSC1CC(=O)N(c2ccc(Br)cc2)C1=O)Nc1ccc(Cl)c(Cl)c1 (stereo not given)	-10	i
Cc1ccc(Nc2nc(Oc3ccc(=O)[nH]n3)nc(N3CCOCC3)n2)cc1	-17	+
O=C(COc1ccccc1Cl)Nc1ccc2oc(-c3ccc(F)cc3Cl)nc2c1	-2	i
O=C1c2ccccc2S(=O)(=O)N1CC(O)Cn1c2ccc(Cl)cc2c2cc(Cl)ccc21 (stereo not given)	18	i
SMILES	mut p53 react	ID4 SMM
O=C(CSc1nc2ccc(NC(=O)c3ccccc3)cc2s1)Nc1cccc([N+](=O)[O-])c1	59*	i
CS(=O)(=O)N(CC(=O)Nc1ccccc1-c1ccccc1)c1ccccc1Cl	-3	i
CCc1cccc(OCC(=O)Nc2cc([N+](=O)[O-])ccc2O)c1	74*	i
CCn1c(SCC(=O)Nc2cc(C)ccc2OC)nnc1-c1ccc(Cl)cc1	10	i
C[C@@H]1CCC2C(C)(C)CCC[C@@]2(C)[C@@]1(O)CC/C(=C\CO)CO (stereo not given in full)	4	/
COc1ccccc1-n1c(SCC(=O)c2ccc3c(c2)CCCC3)nc2ccccc2c1=O	-6	i
OCC1(CO)COC(COc2ccccc2)=N1	2	+
O=C(CSc1n[nH]c(-c2ccco2)n1)N1c2ccccc2Sc2ccccc21	3	i
C[C@H](CO)N1C[C@H](C)[C@H](CN(C)C(=O)c2cccc(F)c2)Oc2ncc(-c3ccccc3)cc2C1=O	/	+
CCOc1ccccc1CNCc1ccccn1	10	i
C[C@@H]1CN([C@@H](C)CO)C(=O)c2cc(NC(=O)c3ccncc3)ccc2O[C@@H](C)CCCCO[C@@H]1CN(C)C(=O)Nc1ccccc1	4	i
CO/N=[N+](\[O-])N1CCCC(C(N)=O)C1 (stereo not given)	/	i
COc1cc2c(cc1C(F)(F)F)N(C(=O)Nc1cc(F)cc(-c3cccnc3)c1)CC2	-70	i
O=C(COc1ccc(CO)cc1)Nc1ccccc1	66*	i
COc1cc(CO)ccc1OCC(=O)Nc1ccc(Br)cc1	?	i
c1ccc(-c2nsc(NC3Cc4ccccc4C3)n2)cc1	109*	i
CCCn1nnc(NC(=O)COc2ccccc2Cl)n1	64*	i
O=C(CCSc1ccc([N+](=O)[O-])cc1)Nc1cccc2cccnc12	12	i
Cc1ccnc(NC(=O)COc2ccc(Cl)cc2)n1	?	i
O=C(COc1ccccc1[N+](=O)[O-])Nc1ccc2oc(-c3ccc(F)cc3Cl)nc2c1	51*	i
O=C(NCCC(c1ccc(F)cc1)c1ccco1)c1cccs1 (stereo not given)	50*	i
Cc1ccc2nc(-c3ccc(NC(=O)COc4ccc([N+](=O)[O-])cc4)cc3)sc2c1	70*	i
O=C(C1=C[C@@H](c2csc3ccccc23)C[C@@H](OCc2ccc(CO)cc2)O1)N1CCCCC1	/	i
C[C@@H]1CN([C@H](C)CO)C(=O)c2cc(-c3cccc(F)c3)cnc2O[C@@H]1CN(C)C(=O)Nc1cc(F)ccc1F	18	i
CC1CCCC2=CC(OC2=O)C(C)(C)CCC1=O (stereo not given)	16	i
SMILES	mut p53 react	ID4 SMM
C[C@H]1CN([C@@H](C)CO)C(=O)c2cc(-c3cccc(F)c3)cnc2O[C@H]1CN(C)C(=O)Nc1cc(F)ccc1F	-4	+
C[C@@H]1CN([C@H](C)CO)C(=O)c2cc(NC(=O)c3ccncc3)ccc2O[C@@H](C)CCCCO[C@@H]1CN(C)C(=O)Nc1cccc2ccccc12	-19	+
C[C@H]1CCCCO[C@H](CN(C)S(=O)(=O)c2cccs2)[C@@H](C)CN([C@@H](C)CO)C(=O)c2cc(NC(=O)CCC(F)(F)F)ccc2O1	2	/
COc1ccccc1CNC(=O)c1cc2ccccc2oc1=O	88*	i
CC(C)(C)c1cc(CNCCS(=O)(=O)O)c(O)c(C(C)(C)C)c1	10	i
Cc1cc(OCC(=O)NCc2ccccn2)c(C)cc1Br	119*	i
Cc1ccc(OCC(=O)Nc2cccc(-c3nc4ccccc4[nH]3)c2)cc1	10	i
C[C@H](CO)N1C[C@H](C)[C@@H](CN(C)C(=O)Nc2ccccc2)Oc2ccc(NC(=O)Cc3ccccc3)cc2CC1=O	5	i
COc1cc(-c2ccccn2)nc(/C=N/O)c1S(C)=O (stereo not given)	-83	i
